Measurements reported in PubChem BioAssay (NCATS).
Records with an inconclusive call do not appear. Active and inactive are the calls of the source. The call rests on the fitted dose curve; in most records, active means well fitted curve in the direction sought with a large enough effect; inconclusive means small, poorly fitted or top-dose-only effect, or another doubt; inactive means no such curve, though single readings can be large; an effect the other way counts as inactive or inconclusive. Peptide text beside a SMILES is read from it. * marks the point of attachment. AFC = O=c1cc(C(F)(F)F)c2ccc(N*)cc2o1

Columns and labels:
[1] = target: Cellular tumor antigen p53 (Homo sapiens) (UniProt P04637); assay: Primary qHTS for small molecule compounds that upregulate eGFP-tagged delta133p53alpha (in N-terminal) cells. (AID 2060322); conditions: NCI-H358 eGFP-delta133p53alpha fluorescence, 24 h; activation: active compounds read high;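 further: cells pre-induced with doxycycline then dosed without doxycycline; series mostly up to about 56 µM; 0% = DMSO vehicle and 100% = reference activator; nearly all actives have a fitted effect of over 75% in size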
In short: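 NCI-H358 cells pre-induced 24 h with 10 ng/ml doxycycline for eGFP-delta133p53alpha, plated dox-free and exposed 24 h at 37C to titrated compounds. Fixed, Hoechst-stained; gated GFP peak intensity by laser scanning cytometry, normalized to DMSO (0%) and 57.5 uM 5-azacytidine (100%).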

[2] = target: Aldehyde dehydrogenase, mitochondrial (Homo sapiens) (UniProt P05091); assay: qHTS for Inhibitors of the Aldehyde Dehydrogenase Family (ALDH2) Primary screen (AID 2061308);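 further: plate controls were vehicle for no effect and reference inhibitor for full effect; nearly all actives have a fitted effect of over 55% in size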
[3] = target: Retinaldehyde dehydrogenase 3 (Homo sapiens) (UniProt P47895); assay: qHTS for Inhibitors of the Aldehyde Dehydrogenase Family (ALDH1A3) Primary screen (AID 2061315);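 further: plate controls were DMSO vehicle for no effect and reference inhibitor for full effect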

Cellular tumor antigen p53 (Homo sapiens), sequence (P04637 whole entry, looked up): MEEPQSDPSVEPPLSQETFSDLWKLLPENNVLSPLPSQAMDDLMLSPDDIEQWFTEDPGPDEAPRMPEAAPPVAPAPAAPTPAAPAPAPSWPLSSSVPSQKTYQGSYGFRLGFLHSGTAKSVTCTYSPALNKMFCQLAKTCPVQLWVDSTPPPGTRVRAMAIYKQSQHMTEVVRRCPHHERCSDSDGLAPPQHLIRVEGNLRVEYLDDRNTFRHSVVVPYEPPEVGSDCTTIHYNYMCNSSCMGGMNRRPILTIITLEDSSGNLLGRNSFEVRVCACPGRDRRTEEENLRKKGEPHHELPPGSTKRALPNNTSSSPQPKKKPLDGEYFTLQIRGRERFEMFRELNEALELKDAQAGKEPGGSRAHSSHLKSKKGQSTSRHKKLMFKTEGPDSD

COC(=O)[C@H](Cc1cccc(C(=N)N)c1)[C@@H](C)NC(=O)c1ccc(-c2cc[n+]([O-])cc2)cc1
inactive: activation [1] 8.93% | Potency [2] | Potency [3]

NS(=O)(=O)Nc1ncnc(OCCOc2ncc(Br)cn2)c1-c1ccc(Br)cc1
inactive: activation [1] 18.1% | Potency [2] | Potency [3]

CN(C)CC#CCCC(=O)C(O)(c1ccccc1)C1CCC1 (configuration not stated)
inactive: activation [1] 8.33% | Potency [2] | Potency [3]

C[C@@H]1CC[C@]2(C(=O)OC3OC(CO)C(O)C(O)C3O)CC[C@]3(C)C(=CCC4[C@@]5(C)CC[C@H](O)[C@](C)(C(=O)O)C5CC[C@]43C)C2[C@]1(C)O (some centres not stated)
inactive: activation [1] -8.93% | Potency [2] | Potency [3]

OC[C@H]1O[C@@H](Oc2ccccc2)[C@H](O)[C@@H](O)[C@@H]1O
inactive: activation [1] -0.893% | Potency [2] | Potency [3]

CCc1cccc(CC)c1-n1c(C=C(C)C)c(C(=O)N2CCNCC2)cc(-c2nc(-c3ccc(C(F)(F)F)cc3)cs2)c1=O
inactive: activation [1] 26.3% | Potency [2] | Potency [3]

COC(O)(CC(C)C)C1Oc2cc(C)[nH]c(=O)c2O1 (configuration not stated)
inactive: activation [1] -26.7% | Potency [2] | Potency [3]

Cc1ccc(S(=O)(=O)N2CCC[C@H]2c2ccc(F)cc2)cc1
inactive: activation [1] 8.93% | Potency [2] | Potency [3]

CC(=O)OC1C(O)CC(O[C@@H]2O[C@H](CO)[C@@H](O)[C@H](O)[C@H]2O)C2CCC3C(=O)OC(c4ccoc4)CC3(C)C21 (some centres not stated)
inactive: activation [1] 3.05% | Potency [2] | Potency [3]

CCN(CCN(C)C)C(=O)CNCc1cc(C(N)=O)ccn1
inactive: activation [1] -3.67% | Potency [2] | Potency [3]

CC(C)c1noc(C2CCN(c3ncnc(Nc4ccc(S(C)(=O)=O)cc4F)c3[N+](=O)[O-])CC2)n1
inactive: activation [1] 21% | Potency [2] | Potency [3]

NC1CCCCN(c2c(F)cc3c(=O)c(C(=O)O)cn(C4CC4)c3c2Cl)C1 (configuration not stated)
inactive: activation [1] -8.59% | Potency [2] | Potency [3]

CC(=O)N[C@@H](CC(C)C)C(=O)N[C@@H](CCC(=O)O)C(=O)N[C@@H](CCC(=O)O)C(=O)N[C@@H](CC(=O)O)C(=O)Nc1ccc2c(C(F)(F)F)cc(=O)oc2c1 (Ac-LEED-{AFC})
inactive: activation [1] 2.33% | Potency [2] | Potency [3]

C/C=C/[C@@H]1C=C[C@@H]2C[C@H](C)CC[C@H]2[C@]1(C)/C(O)=C1/C(=O)[C@@H](CO)N(C)C1=O
inactive: activation [1] 6.87% | Potency [2] | Potency [3]

CC(C)=CCC[C@](C)(O[C@@H]1O[C@H](CO)[C@@H](O)[C@H](O)[C@H]1O)[C@H]1CC[C@]2(C)[C@@H]1[C@H](O)CC1[C@@]3(C)CC[C@H](O)C(C)(C)C3[C@@H](O[C@@H]3O[C@H](CO)[C@@H](O)[C@H](O)[C@H]3O[C@@H]3O[C@@H](C)[C@H](O)[C@@H](O)[C@H]3O)C[C@]12C (some centres not stated)
inactive: activation [1] -21.4% | Potency [2] | Potency [3]

CC/C=C\CCO[C@@H]1O[C@H](CO)[C@@H](O)[C@H](O)[C@H]1O
inactive: activation [1] -18.3% | Potency [2] | Potency [3]

COc1ccccc1[C@@H]1C2=C(CC(C)(C)CC2=O)Nc2n[nH]c(C(F)(F)F)c21
inactive: activation [1] 9.67% | Potency [2] | Potency [3]

CC(=O)/C=C/C1(O)C(C)(C)CC(O)CC1(C)O (configuration not stated)
inactive: activation [1] 12.2% | Potency [2] | Potency [3]

COc1ccc(O[C@@H]2O[C@H](CO)[C@@H](O)[C@H](O)[C@H]2O)cc1OC
inactive: activation [1] -17% | Potency [2] | Potency [3]

CC1(C)S[C@@H]2[C@H](NC(=O)[C@H](N)c3ccc(O)cc3)C(=O)N2[C@H]1C(=O)O
inactive: activation [1] -5% | Potency [2] | Potency [3]

CC1(C)Oc2ncnc(N)c2N=C1c1ccc(C2CCC(CC(=O)O)CC2)cc1 (configuration not stated)
inactive: activation [1] -4.46% | Potency [2] | Potency [3]

C[C@@H]1O[C@@H](O[C@H]2[C@H](OC(=O)[C@]34CCC(C)(C)C[C@H]3C3=CCC5[C@@]6(C)C[C@H](O)[C@H](O[C@@H]7O[C@H](CO)[C@@H](O)[C@H](O)[C@H]7O)[C@@](C)(CO)C6[C@H](O)C[C@@]5(C)[C@]3(C)CC4)OC[C@H](O)[C@@H]2O)[C@H](O)[C@H](O)[C@H]1O[C@@H]1OC[C@@H](O)[C@H](O[C@@H]2OC[C@](O)(CO)[C@H]2O)[C@H]1O (some centres not stated)
inactive: activation [1] 5.36% | activity change, negative = inhibition [2] 8.31% [at 11.2 µM] | activity change, negative = inhibition [3] 7.08% [at 11.2 µM]

Cc1cc(CNC(=O)c2cc(C(=O)NCc3ccc(F)c(C)c3)ncn2)ccc1F
inactive: activation [1] 1.67% | Potency [2] | Potency [3]

Clc1ccc(Nc2nc3ccccc3c3nc(C4CCCCC4)[nH]c23)cc1Cl
inactive: activation [1] 22% | Potency [2] | Potency [3]

C[C@@H](O)[C@H](N)C(=O)N1CCC[C@H]1C(=O)N1CCC[C@H]1C(=O)N[C@H](C(N)=O)[C@@H](C)O (H-TPPT-NH2)
inactive: activation [1] 1% | activity change, negative = inhibition [2] 5.09% [at 11.2 µM] | activity change, negative = inhibition [3] -29.1% [at 11.2 µM]

N#Cc1cc(CN2CCC(Nc3ncnc4sc(Cl)cc34)CC2)ccc1F
inactive: activation [1] 5% | Potency [2] | Potency [3]

Cc1ccc(C(=O)N2CCN(c3ccc([N+](=O)[O-])cc3)CC2)cc1Cl
inactive: activation [1] 1.91% | Potency [2] | Potency [3]

C=C1C[C@]23C[C@H]1CC[C@H]2[C@]1(C)CC[C@H](O)[C@@](C)(C(=O)O)[C@H]1[C@@H]3C(=O)O
inactive: activation [1] -6.11% | Potency [2] | Potency [3]

O[C@@](Cc1ncc(CC2(C(F)(F)F)CC2)[nH]1)(c1ccc(-n2cccn2)cc1)C(F)(F)F
inactive: activation [1] -3% | Potency [2] | Potency [3]

C=C1CCC2C(C)(C(=O)O)CCCC2(C)C1CCC(C)CC(=O)O (configuration not stated)
inactive: activation [1] -3.57% | Potency [2] | Potency [3]

O=C(NCc1ccc(OC(F)(F)F)cc1)C1c2c(F)cccc2C(=O)N1CCc1ccccn1 (configuration not stated)
inactive: activation [1] 11.6% | Potency [2] | Potency [3]

CC(=O)O[C@H]1C[C@@H]2[C@]3(CC[C@]4(C)[C@@H](C5(C)CCC(C(C)(C)O)O5)[C@@H](O)C[C@@]24C)C[C@@]32CC[C@H](O[C@@H]3OC[C@@H](O)[C@H](O)[C@H]3O)C(C)(C)[C@H]12 (some centres not stated)
inactive: activation [1] -4.46% | Potency [2] | Potency [3]

CC1=CCC2C(C)(C)CCC[C@]2(C)[C@@]12CC[C@](C)(CC(=O)O)O2 (some centres not stated)
inactive: activation [1] 27.5% | Potency [2] | Potency [3]

Cc1cc(CO)c(O)c(C(=O)CC2CC(=O)NC(=O)C2)c1
inactive: activation [1] -5.34% | Potency [2] | Potency [3]

C=C(C)C1CC(O)C(C)C12CC(O)C1(C)OC1C2O (configuration not stated)
inactive: activation [1] 19.1% | Potency [2] | Potency [3]

OCc1ccc(O[C@@H]2O[C@H](CO)[C@@H](O)[C@H](O)[C@H]2O)cc1
inactive: activation [1] 2.68% | Potency [2] | Potency [3]

CC(=O)OC1CC2(C)C(CCC(C)C23Cc2c(O)cc4c(c2O3)CNC4=O)C(C)(C)C1O (configuration not stated)
inactive: activation [1] 9.92% | Potency [2] | Potency [3]

CC(C)=CCC[C@@](C)(O)[C@H]1CC[C@]2(C)[C@@H]1[C@H](O)CC1[C@@]3(C)CC[C@H](O[C@@H]4O[C@H](CO)[C@@H](O)[C@H](O)[C@H]4O[C@@H]4O[C@H](CO)[C@@H](O)[C@H](O)[C@H]4O)C(C)(C)[C@@H]3CC[C@]12C (some centres not stated)
inactive: activation [1] -17.6% | Potency [2] | Potency [3]

COc1c2c(c(C)c3c1C(=O)OC3)O[C@@]1(C)C[C@@H](O)[C@]34O[C@](OC)(CC[C@]3(C)[C@H]1C2)OC4(C)C
inactive: activation [1] -1.53% | Potency [2] | Potency [3]

OC[C@H]1O[C@@H](Oc2ccc3c(c2)OC[C@H]2c4cc5c(cc4O[C@@H]32)OCO5)[C@H](O)[C@@H](O)[C@@H]1O
inactive: activation [1] -13.7% | Potency [2] | Potency [3]

CC(C)C1(O[C@@H]2O[C@H](CO)[C@@H](O)[C@H](O)[C@H]2O)CC=C(CO)CC1 (some centres not stated)
inactive: activation [1] 17.9% | Potency [2] | Potency [3]

O=C1C[C@@]2(C(=O)N1)C(=O)N(Cc1ccc(Br)cc1F)C(=O)c1cccn12
inactive: activation [1] -11.7% | Potency [2] | Potency [3]

C[C@@H]1O[C@@H](O[C@H]2[C@@H]3C=CO[C@@H](O[C@@H]4O[C@H](CO)[C@@H](O)[C@H](O)[C@H]4O)[C@@H]3[C@@]3(CO)O[C@@H]23)[C@H](O)[C@H](OC(=O)/C=C/c2ccc(O)cc2)[C@H]1OC(=O)/C=C/c1ccc(O)cc1
inactive: activation [1] -13% | Potency [2] | Potency [3]

C=CC1(C)CC(O)C2(CCC3C(C)(C(=O)O)CCCC3(C)C2=O)C1 (configuration not stated)
inactive: activation [1] -2.29% | Potency [2] | Potency [3]

Nc1nc2c(s1)CCN(Cc1ccc(Cl)cc1)CC2
inactive: activation [1] 19.1% | Potency [2] | Potency [3]

O=C(O)c1ccc(NC(=O)[C@H](CC2CCCC2)n2cnc(C(F)(F)F)c2)nc1
inactive: activation [1] -23.2% | Potency [2] | Potency [3]

C[C@@H]1O[C@@H](O[C@H]2[C@H](O)[C@@H](O)[C@H](OC[C@H]3O[C@@H](OC(=O)[C@]45CCC(C)(C)C[C@H]4C4=CCC6[C@@]7(C)C[C@@H](O)[C@H](O)[C@@](C)(CO)C7[C@H](O)C[C@@]6(C)[C@]4(C)CC5)[C@H](O)[C@@H](O)[C@@H]3O)O[C@@H]2CO)[C@H](O)[C@H](O)[C@H]1O (some centres not stated)
inactive: activation [1] 16% | Potency [2] | Potency [3]

CC(=O)OC1C(O)CC2(C)C(CCC3(C)C2CC=C2C4C5(CCC(CO[C@@H]6O[C@H](CO)[C@@H](O)[C@H](O)[C@H]6O)(OC5=O)C4(C)O)C(O)CC23C)C1(C)C (some centres not stated)
inactive: activation [1] -11.5% | Potency [2] | Potency [3]

CC(C)(O)C1CC(=O)C2(C)C(CCC3(C)C(c4ccoc4)OC(=O)C4OC432)C12CCC(=O)OC2 (configuration not stated)
inactive: activation [1] -3.57% | Potency [2] | Potency [3]
